{"source": "PubChem BioAssay (NCATS)", "note": "Results filed as inconclusive are left out. Activity calls are given as the source filed them. Calls follow the shape of the dose curve; as a rule, active = well fitted inhibition curve with a large enough effect; inconclusive = small, poorly fitted or top-dose-only effect, or effect the other way; inactive = flat fitted curve, though single readings scatter.", "data": [{"target": "ATPase family AAA domain-containing protein 5 (Homo sapiens) (UniProt Q96QE3)", "sequence (Q96QE3 whole entry, looked up, the tested form may be a part)": "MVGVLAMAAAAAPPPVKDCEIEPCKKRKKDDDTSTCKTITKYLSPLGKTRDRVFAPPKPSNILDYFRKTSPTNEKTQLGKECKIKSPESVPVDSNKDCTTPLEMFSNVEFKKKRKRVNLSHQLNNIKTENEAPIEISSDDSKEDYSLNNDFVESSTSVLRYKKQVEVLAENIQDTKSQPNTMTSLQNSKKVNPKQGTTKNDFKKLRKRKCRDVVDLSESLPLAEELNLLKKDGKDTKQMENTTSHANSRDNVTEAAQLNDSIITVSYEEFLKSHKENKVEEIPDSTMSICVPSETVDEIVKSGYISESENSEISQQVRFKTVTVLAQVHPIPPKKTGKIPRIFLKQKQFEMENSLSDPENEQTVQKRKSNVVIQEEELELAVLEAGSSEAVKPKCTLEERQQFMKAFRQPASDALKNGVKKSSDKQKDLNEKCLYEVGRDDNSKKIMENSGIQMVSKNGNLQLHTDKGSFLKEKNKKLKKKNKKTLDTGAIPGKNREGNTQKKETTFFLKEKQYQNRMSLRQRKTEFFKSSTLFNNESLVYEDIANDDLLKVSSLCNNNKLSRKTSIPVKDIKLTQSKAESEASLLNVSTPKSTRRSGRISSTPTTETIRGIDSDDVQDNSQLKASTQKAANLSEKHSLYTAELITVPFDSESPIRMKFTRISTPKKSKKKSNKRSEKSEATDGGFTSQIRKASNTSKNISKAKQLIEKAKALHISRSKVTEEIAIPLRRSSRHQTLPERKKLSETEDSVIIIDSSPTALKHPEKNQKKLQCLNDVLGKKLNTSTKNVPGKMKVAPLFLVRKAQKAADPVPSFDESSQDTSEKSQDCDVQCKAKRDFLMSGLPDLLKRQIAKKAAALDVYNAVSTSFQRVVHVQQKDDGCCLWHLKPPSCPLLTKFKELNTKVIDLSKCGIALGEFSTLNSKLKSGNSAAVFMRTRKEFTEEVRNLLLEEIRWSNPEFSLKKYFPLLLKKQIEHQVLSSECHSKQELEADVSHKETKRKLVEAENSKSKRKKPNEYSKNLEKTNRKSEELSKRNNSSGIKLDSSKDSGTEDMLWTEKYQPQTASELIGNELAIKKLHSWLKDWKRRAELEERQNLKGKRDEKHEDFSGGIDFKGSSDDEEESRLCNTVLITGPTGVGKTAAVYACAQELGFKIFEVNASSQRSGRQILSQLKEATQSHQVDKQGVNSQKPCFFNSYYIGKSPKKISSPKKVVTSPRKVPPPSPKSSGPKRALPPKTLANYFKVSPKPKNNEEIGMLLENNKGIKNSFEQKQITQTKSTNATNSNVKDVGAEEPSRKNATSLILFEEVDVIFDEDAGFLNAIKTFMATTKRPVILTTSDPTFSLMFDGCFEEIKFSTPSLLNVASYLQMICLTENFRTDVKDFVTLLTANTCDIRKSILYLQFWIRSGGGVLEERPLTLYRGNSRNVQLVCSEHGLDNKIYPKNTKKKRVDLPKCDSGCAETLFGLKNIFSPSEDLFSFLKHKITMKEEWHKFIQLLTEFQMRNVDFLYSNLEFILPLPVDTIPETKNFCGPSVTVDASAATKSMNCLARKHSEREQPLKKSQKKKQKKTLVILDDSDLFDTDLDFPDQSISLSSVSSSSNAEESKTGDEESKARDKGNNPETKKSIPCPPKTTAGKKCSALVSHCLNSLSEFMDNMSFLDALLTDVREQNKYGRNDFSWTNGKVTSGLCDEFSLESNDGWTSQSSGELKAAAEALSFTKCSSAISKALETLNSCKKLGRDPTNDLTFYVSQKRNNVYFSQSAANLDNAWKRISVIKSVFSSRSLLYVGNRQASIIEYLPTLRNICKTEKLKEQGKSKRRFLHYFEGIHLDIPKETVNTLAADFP", "assay": "Validation screen for small molecules that inhibit ELG1-dependent DNA repair in human embryonic kidney (HEK293T) cells expressing luciferase-tagged ELG1 (AID 493107);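 also: inhibitors lower the ELG1-luciferase luminescence signal; nearly all actives have a fitted effect of over 70% in size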", "details": "HEK293T ELG1-luciferase level, luminescence, 5-fluorouridine co-treatment, 16 h; series mostly up to 46.1 µM", "source_text": "NIH Molecular Libraries Probe Production Network [MLPCN]\nNIH Chemical Genomics Center [NCGC]\nAssay Provider: Kyungjae Myung, NHGRI, NIH\nKeywords: MLPCN, qHTS, NCGC, genotoxicity, cancer\nCancer cells divide rapidly compared to normal cells in the body. During cell division, cancer cells need to duplicate their genome by DNA replication. The failure of genome duplication leads to cancer cells' death. Therefore, inhibitors of DNA replication could specifically kill cancer cells. Based on this concept, many chemotherapeutic agents were developed and have been used to treat cancer patients. However, there are a limited number of agents available in the clinical setting, and some of those that do exist have low efficacy and severe side effects. Therefore, if we can find the compounds that effectively block DNA replication either by directly damaging DNA or by inhibiting other cellular mechanisms, the options for cancer treatment will be broadened. With this in mind, we developed a quantitative high-throughput ELG1-luciferase reporter gene assay. Small molecules that specifically block ELG1 function in response to DNA damage can be identified by monitoring the suppression of luciferase activity. Since ELG1 defines a pathway for repairing DNA damage, agents blocking ELG1 function can be used to sensitize cancer cells to chemotherapeutic agents whose mechanism of action involves the induction of DNA damage.\nFor genotoxicity screening, 2,000 cells in 4 uL/well were dispensed into white, solid-bottom 1536-well plates using a solenoid-based dispenser. Following transfer of 1 uL 5-Fluorouridine and 23 nL compound or DMSO vehicle by a pin tool, the plates were incubated 16 hr at 37 °C and 5% CO2. 5 ul ONE-Glo (Promega) was then added to each plate and following a 30 min incubation at room temperature, luciferase activity was quantified on a ViewLux CCD-based plate reader.", "values": [{"smiles": "NCCS", "outcome": "inactive"}, {"smiles": "CC(=O)N[C@@H](CS)C(=O)O", "outcome": "inactive"}, {"smiles": "COC(=O)[C@@H]1[C@H]2C[C@H]3c4[nH]c5ccccc5c4CCN3C[C@@H]2CC[C@@H]1O", "outcome": "inactive"}, {"smiles": "CCn1cc(C(=O)O)c(=O)c2ccc(C)nc21", "outcome": "inactive"}, {"smiles": "O=C1NC(=O)C(c2ccccc2)(c2ccccc2)N1", "outcome": "inactive"}, {"smiles": "CC(=O)c1ccc(S(=O)(=O)NC(=O)NC2CCCCC2)cc1", "outcome": "inactive"}, {"smiles": "CC(C)NCC(O)COc1cccc2[nH]ccc12", "note": "(configuration not stated)", "outcome": "inactive"}, {"smiles": "Clc1ccc(Cn2c(CN3CCCC3)nc3ccccc32)cc1", "outcome": "inactive"}, {"smiles": "C[N+](C)(C)CCCCCC[N+](C)(C)C", "outcome": "inactive"}, {"smiles": "C[N+](C)(C)CC(=O)O", "outcome": "inactive"}, {"smiles": "CCN(CC)CCNC(=O)c1ccc(N)cc1", "outcome": "inactive"}, {"smiles": "O=C(O)CCc1nc(-c2ccccc2)c(-c2ccccc2)o1", "outcome": "inactive"}, {"smiles": "CCCCCN(C)CCC(O)(P(=O)(O)O)P(=O)(O)O", "outcome": "inactive"}, {"smiles": "CCN(CC)CCOC(=O)c1ccc(N)cc1", "outcome": "inactive"}, {"smiles": "O=C(NCCN1CCOCC1)c1ccc(Cl)cc1", "outcome": "inactive"}, {"smiles": "CC(=O)O[C@]1(C(C)=O)CC[C@H]2[C@@H]3C=C(Cl)C4=CC(=O)[C@@H]5C[C@@H]5[C@]4(C)[C@H]3CC[C@@]21C", "outcome": "inactive"}, {"smiles": "CCCNC(=O)NS(=O)(=O)c1ccc(Cl)cc1", "outcome": "inactive"}, {"smiles": "CCN(CC)C(=O)c1ccc(O)c(OC)c1", "outcome": "inactive"}, {"smiles": "Cc1cccc(C)c1OCC(C)N", "note": "(configuration not stated)", "outcome": "inactive"}, {"smiles": "NC(N)=Nc1nc(CSCC/C(N)=N/S(N)(=O)=O)cs1", "outcome": "inactive"}, {"smiles": "COc1ccc(Cc2nccc3cc(OC)c(OC)cc23)cc1OC", "outcome": "inactive"}, {"smiles": "CC/C(=C(\\c1ccccc1)c1ccc(OCCN(C)C)cc1)c1ccccc1", "outcome": "inactive"}, {"smiles": "CCN1CCC[C@H]1CNC(=O)c1cc(S(N)(=O)=O)ccc1OC", "outcome": "inactive"}, {"smiles": "O=C1NCC2(CCN(CCc3ccccc3)CC2)O1", "outcome": "inactive"}, {"smiles": "CN(C)CCC(c1ccccc1)c1ccccn1", "note": "(configuration not stated)", "outcome": "inactive"}, {"smiles": "COc1ccccc1N1CCN(CCCNc2cc(=O)n(C)c(=O)n2C)CC1", "outcome": "inactive"}, {"smiles": "CCCCC1C(=O)N(c2ccccc2)N(c2ccccc2)C1=O", "outcome": "inactive"}]}]}
